Compound activity from PubChem.
In the library only some 4% were active in any assay of this set; here they are far more common.
D1 potentiator – potentiators of human D1 dopamine receptor; P21728; AID 504651; HEK293 TREx D1 cells, calcium flux, dopamine EC20 potentiation; potentiation, % at 10 µM; 360,000 compounds, 0.036% hits; in the data active = potentiation above about 30%
Target sequence (P21728 whole entry, looked up): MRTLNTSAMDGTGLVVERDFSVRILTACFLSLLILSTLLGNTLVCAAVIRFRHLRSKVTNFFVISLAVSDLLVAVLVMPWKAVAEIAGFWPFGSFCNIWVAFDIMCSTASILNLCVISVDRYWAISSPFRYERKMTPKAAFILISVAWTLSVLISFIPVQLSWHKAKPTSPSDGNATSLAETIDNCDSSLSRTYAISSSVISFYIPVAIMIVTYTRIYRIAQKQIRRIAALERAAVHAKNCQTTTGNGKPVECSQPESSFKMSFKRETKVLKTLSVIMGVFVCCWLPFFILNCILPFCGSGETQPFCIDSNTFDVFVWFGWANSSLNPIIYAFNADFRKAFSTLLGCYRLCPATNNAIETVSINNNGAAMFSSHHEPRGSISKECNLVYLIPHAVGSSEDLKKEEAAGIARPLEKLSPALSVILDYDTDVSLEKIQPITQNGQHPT
TRHR ag – activates the human TRH receptor | P34981 | TRHR cells, calcium flux fluo-8, FDSS agonist mode | activation, % at 2 µM | 360,000 compounds, 0.18% hits
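Agonist-mode FDSS calcium read (Ex 480/Em 530, 1 s cycles) in 1536-well TRHR cells with fluo-8 dye, after 10-cycle baseline and 23 nL compound addition; TRH at EC20 (10 nM final) added afterwards for the enhancer phase.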
TRHR PAM – TRH receptor (human) allosteric enhancement; enhancement, % at 2 µM; AID 493056; TRHR cells, fluo-8 calcium fluorescence, EC20 TRH enhancement; 360,000 compounds, 0.66% hits; P34981; in the data active = enhancement above about 30%
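TRHR-expressing cells loaded with fluo-8 calcium dye were read kinetically (ex 480/em 530) during compound addition, then stimulated with an EC20 of TRH (10 nM final). Enhancement of the Gq-mediated intracellular calcium response was scored.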
D1 antagonist – human D1 dopamine receptor antagonism; P21728; activity change, negative = inhibition, % at 10 µM; HEK293 TREx D1 cells, calcium flux, dopamine EC80; stronger effect = lower value; 360,000 compounds, 3.2% hits; AID 504652; in the data active = activity change below about -30%
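After overnight tetracycline induction at 30 C, force-coupled D1 HEK293 cells took up a no-wash calcium dye at room temperature. Compounds were added and monitored 180 s, and the response to EC80 dopamine was then recorded.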
D1 agonist – activates the human D1 dopamine receptor; 360,000 compounds, 1% hits; HEK293 T-REx D1 cells, calcium flux, agonist mode; activation, % at 2 µM
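Agonism was scored from calcium flux recorded over 180 s (1 read/s) after pintool compound addition, following a 10-cycle baseline. Cells were inducible force-coupled HEK293 TREx D1, plated overnight at 30 C and loaded with no-wash calcium dye.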
GRP78 ERSR act – inducers of ER stress response in human glioma cells. U87-MG GRP78 promoter luciferase reporter, 16 h. Potency, µM, hits mostly activators. 420,000 compounds, 0.02% hits. AID 602332; active = well fitted activation curve with a large enough effect; note: series mostly up to about 76 µM; nearly all actives have a fitted effect of over 35% in size
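ERSR induction read as luciferase luminescence (Bright-Glo, 10 min at room temperature) in stably transfected human U87-MG glioma cells exposed to compounds for 16 h, using GRP78 as sensor.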
Numbers stand for hits; ! = not active in a repeat. Cut-off read from the data, not from the text of the source, unless noted: active = activation above about 30%; inactive = the rest.

`Cc1ccccc1CNC(=O)c1ccc(CN2CC(=O)N3CCCCC3C2=O)cc1` (stereo not given) gave D1 potentiator inactive, TRHR ag inactive, TRHR PAM inactive, D1 antagonist inactive, D1 agonist inactive and GRP78 ERSR act inactive.
For COC(=O)[C@]12CCC(C)(C)C[C@@H]1[C@@H]1C(=O)C=C3[C@@]4(C)C=C(C#N)C(=O)C(C)(C)[C@@H]4CC[C@@]3(C)[C@]1(C)CC2 the results were GRP78 ERSR act inactive.
COc1cc(/C=C2/NC(=O)NC2=O)ccc1OCC(=O)Nc1ccc(F)cc1 was read as D1 potentiator inactive, TRHR ag inactive, TRHR PAM inactive, D1 antagonist -70.8, D1 agonist inactive and GRP78 ERSR act inactive.
Screening COc1ccc(C(=O)Nc2ccc(C(=O)N3CCOCC3)cc2)cc1OC returned D1 potentiator inactive, TRHR ag inactive, TRHR PAM 32.3, D1 antagonist inactive, D1 agonist inactive and GRP78 ERSR act inactive.
`CC(Oc1ccccc1F)C(=O)NNC(=O)Cc1ccc(S(=O)(=O)N2CCOCC2)s1` (stereo not given) gave GRP78 ERSR act inactive.
Screening COc1cccc(NCc2nnc(SC(C(=O)N(C)C)c3ccccc3)n2C2CCCCC2)c1 (stereo not given) returned GRP78 ERSR act inactive.
Screening CSc1oc(-c2ccccc2)nc1S(=O)(=O)c1ccc(C)cc1 returned D1 potentiator inactive, TRHR ag inactive, TRHR PAM inactive, D1 antagonist -35, D1 agonist inactive and GRP78 ERSR act inactive.
Fc1cccc(CCN2CCNC[C@H]2Cc2cccc3ccccc23)c1 was read as D1 potentiator inactive, TRHR ag inactive, TRHR PAM inactive, D1 antagonist inactive, D1 agonist 40.4 and GRP78 ERSR act inactive.
Screening COc1cccc(N2CN(CCc3ccccc3)CNC2=S)c1 returned D1 potentiator inactive, TRHR ag inactive, TRHR PAM inactive, D1 antagonist -30.3, D1 agonist inactive and GRP78 ERSR act inactive.
Screening c1ccc(-c2csc(Nc3ccccn3)n2)cc1 returned D1 potentiator inactive, TRHR ag inactive, TRHR PAM inactive, D1 antagonist inactive, D1 agonist inactive and GRP78 ERSR act inactive.
N#C/C(=C\c1ccc(O)cc1)C(=O)NCc1cccc(Cl)c1 was read as D1 potentiator inactive, TRHR ag inactive, TRHR PAM inactive, D1 antagonist inactive, D1 agonist 53 and GRP78 ERSR act inactive.
`COc1ccc(SCCN2CC[C@@H](O)CCC2=O)cc1` gave D1 potentiator inactive, TRHR ag inactive, TRHR PAM inactive, D1 antagonist -58, D1 agonist inactive and GRP78 ERSR act inactive.
Screening Cc1cc(C)c(NC(=O)Cn2nnc(C(=O)Nc3ccc(F)cc3F)c2N)c(C)c1 returned D1 potentiator inactive, TRHR ag inactive, TRHR PAM inactive, D1 antagonist -68!, D1 agonist inactive and GRP78 ERSR act inactive.
`COc1ccc(CNC(=O)c2sc3nc4n(c(=O)c3c2C)CCCC4)cc1` gave D1 potentiator inactive, TRHR ag inactive, TRHR PAM inactive, D1 antagonist inactive and D1 agonist 71.
O=C(Nc1ccc(C(=O)N2CCCCC2)cc1)c1ccc(Br)cc1 was read as D1 potentiator inactive, TRHR ag inactive, TRHR PAM inactive, D1 antagonist -31.0, D1 agonist inactive and GRP78 ERSR act inconclusive.
`COC(=O)c1cc(NC(=O)CCc2c(C)nc3cc(-c4ccccc4)nn3c2C)cc(C(=O)OC)c1` gave D1 potentiator inactive, TRHR ag inactive, TRHR PAM 40.2, D1 antagonist inactive, D1 agonist inactive and GRP78 ERSR act inactive.
For Cc1cc(-c2ccc(C)c(S(=O)(=O)NCCCN3CCCCCC3)c2)on1 the results were D1 potentiator inactive, TRHR ag inactive, TRHR PAM inactive, D1 antagonist inactive, D1 agonist inactive and GRP78 ERSR act inactive.
CCn1c(SC(C)C)nnc1-c1c[nH]c2ccccc12 was read as TRHR ag inactive, TRHR PAM inactive, D1 antagonist -31, D1 agonist inactive and GRP78 ERSR act inactive.
C/C1=C/CC(C)(C)/C=C/C/C(C)=C/CC1 was read as GRP78 ERSR act inactive.
For CC1CCCCN1C(=O)Cn1c(=O)n(CCC(=O)NCc2ccco2)c(=O)c2sccc21 (stereo not given) the results were D1 potentiator inactive, TRHR ag inactive, TRHR PAM 35.1, D1 antagonist inactive, D1 agonist inactive and GRP78 ERSR act inactive.
`COc1ccc(S(=O)(=O)N2CCN(CC(=O)Nc3ccc(F)c(F)c3)CC2)cc1` gave D1 potentiator inactive, TRHR ag inactive, TRHR PAM inactive, D1 antagonist -33, D1 agonist inactive and GRP78 ERSR act inactive.
For CC(C)(C)c1ccc(C2SCC(=O)N2c2cccc(C(=O)O)c2)cc1 (stereo not given) the results were D1 potentiator inactive, TRHR ag inactive, TRHR PAM inactive, D1 antagonist -33, D1 agonist inactive and GRP78 ERSR act inactive.
Cc1ccc(C(=O)NCCc2nnc3n2CCN(Cc2ccnc4ccccc24)CC3)c(C)c1 was read as GRP78 ERSR act inactive.
Screening O=C(Nc1nc(-c2ccc(Cl)cc2)cs1)C1CCCO1 (stereo not given) returned D1 potentiator inactive, TRHR ag inactive, TRHR PAM inactive, D1 antagonist inactive, D1 agonist inactive and GRP78 ERSR act inactive.
COC(=O)c1cc(NC(=O)Nc2ccccc2)ccc1Cl was read as D1 potentiator inactive, TRHR ag inactive, TRHR PAM inactive, D1 antagonist -54, D1 agonist 41 and GRP78 ERSR act inactive.
O=C(N/N=C/c1cc([N+](=O)[O-])cc(Br)c1O)C12CC3CCC(CC(C3)C1)C2 was read as D1 potentiator inactive, TRHR ag inactive, TRHR PAM inactive, D1 antagonist -32, D1 agonist 122 and GRP78 ERSR act inactive.
For COc1ccc(C(=O)c2ccc(Cl)cc2)c(OC)c1OC the results were GRP78 ERSR act inactive.
For COc1ccc(C(=O)N[C@H](C(=O)NCc2ccco2)C(C)C)cc1 the results were D1 potentiator inactive, TRHR ag inactive, TRHR PAM inactive, D1 antagonist inactive, D1 agonist inactive and GRP78 ERSR act inactive.
CC1(C(=O)O)CCC2(C)CCC3(C)C(=CC(=O)[C@@H]4C5(C)CC[C@H](O[C@H]6O[C@H](C(=O)O)C(O)C(O)[C@H]6O[C@@H]6O[C@H](C(=O)O)C(O)C(O)C6O)C(C)(C)[C@@H]5CCC43C)[C@@H]2C1 (stereo not given in full) was read as GRP78 ERSR act inactive.
Screening COC1=C(Nc2ccc(OC)cc2)C(=O)c2ccccc2C1=O returned D1 potentiator inactive, TRHR ag inactive, TRHR PAM inactive, D1 antagonist inactive, D1 agonist inactive and GRP78 ERSR act inactive.
